The source of these data is PubChem BioAssay.

Test [1] deals with XIP peptide (Xip251-270) binding. The test is described as follows: small-molecule binders of XIP peptide, primary screen, biochemical, small-molecule microarray, fluorescence 635/667 nm, 0.1 µg/mL protein (AID 1182). The note with it: fluorescent protein binding, 635 nm, higher = more signal, called active from +8 up or from −8 down.
Test [2] has as its system XIP peptide (Xip251-270). Briefly: small-molecule binders of XIP peptide, primary screen, biochemical, small-molecule microarray, fluorescence 635/667 nm, 0.5 µg/mL protein (AID 1183). The conditions noted are these: small-molecule microarray binding, fluorescence 635 nm; higher = more signal.
Test [3] in a line: Plasmodium falciparum growth inhibition, primary screen, strain 3D7, DAPI fluorescence, 100 nL (AID 1184).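 Further: parasites grown inside human red blood cells in medium with human serum.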 The note with it: P. falciparum 3D7 growth, 3 d, higher = more signal.
Test [4] deals with Homeobox protein Hox-A13 (Mus musculus) (UniProt Q62424). Briefly: inhibitors of HoxA13-DNA binding, primary screen, biochemical, fluorescence polarization, labeled oligonucleotide (AID 1185). The note with it: 15 min, higher = more signal, called active from +8 up or from −8 down.
Sequence of Homeobox protein Hox-A13 (Mus musculus) (Q62424 whole entry, looked up): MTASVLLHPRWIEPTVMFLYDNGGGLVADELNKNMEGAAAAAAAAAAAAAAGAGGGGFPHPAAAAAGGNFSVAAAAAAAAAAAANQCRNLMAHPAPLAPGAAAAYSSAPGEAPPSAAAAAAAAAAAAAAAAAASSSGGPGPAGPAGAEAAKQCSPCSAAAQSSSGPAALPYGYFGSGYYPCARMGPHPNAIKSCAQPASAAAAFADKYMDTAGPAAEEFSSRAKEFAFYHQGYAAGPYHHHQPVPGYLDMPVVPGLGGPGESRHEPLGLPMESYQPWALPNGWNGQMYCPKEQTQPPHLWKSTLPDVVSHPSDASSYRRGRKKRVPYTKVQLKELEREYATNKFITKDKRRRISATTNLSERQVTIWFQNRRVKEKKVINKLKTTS

Each structure is given as a SMILES string. Activity calls are given as the source filed them.

As for `CCOC(=O)CCN1C(=O)[C@H]2[C@H]3[C@H](O)[C@H](O)CC(=NNC(=O)OCC)[C@H]3CC[C@H]2C1=O`, the results for the composite z-score in test [1] and in test [2] were 3.24 (inactive) and -0.397, respectively. The z-score in test [3] is -1.58; in test [4], -4.5 (inactive).

On to `C#CCCCON=C1C[C@@H](O)[C@@H](O)[C@@H]2[C@@H]3C(=O)N(C[C@@H]4CCCO4)C(=O)[C@@H]3CC[C@H]12`, for which the composite z-score in test [1] is 0.241 (inactive); in test [2] it was 0.317. Further, the z-score in test [3] is 0.211; in test [4], -1.28 (inactive).

In the case of `C[C@@H]1CC[C@@H](C(=O)O)N[C@H]1c1cccc(N2CCOCC2)c1`, the composite z-score in test [1] is -0.315 (inactive); in test [2], -0.135. In addition, the z-score in test [3] is 0.818; in test [4], 0.167 (inactive).

Take `C[C@@H](c1ccccc1)N1C(=O)[C@H]2[C@H]3[C@H](O)[C@H](O)CC(=NNC(=O)OCc4ccccc4)[C@@H]3CC[C@H]2C1=O`: the figures for the composite z-score in test [1] and in test [2] were 0.101 (inactive) and 0.209, respectively. Besides, the z-score is 0.556 in test [3] and 0.963 (inactive) in test [4].

With `CC(C)[C@H](NC(=O)OC(C)(C)C)[C@@H](O)CC(=O)C(C)(C)C`, the composite z-score was -0.232 (inactive) in test [1] and -0.19 in test [2]. Besides, the z-score in test [3] was 0.227; in test [4], -0.092 (inactive).

`CC(C)(C)N1C(=O)[C@H]2[C@@H]3C(=CC[C@H]2C1=O)C(=O)[C@H]1O[C@H]1[C@H]3O`: the composite z-score is 0.139 (inactive) in test [1] and 0.283 in test [2]. Moreover, the z-score in test [3] was -2.38; in test [4], -5.76 (inactive).

As for `CC(CCN1CCCc2nc(C)c(C)cc21)=NOC[C@@H](O)COCc1ccco1`, the figures for the composite z-score in test [1] and in test [2] were 4.43 (inactive) and 0.831, respectively. Besides, the z-score in test [3] was 0.245; in test [4], -8.38 (active).

Consider `CCN1C(=O)[C@H]2[C@H]3[C@H](O)[C@H](O)CC(=NNC(=O)OCc4ccccc4)[C@H]3CC[C@H]2C1=O`, for which the composite z-score in test [1] was -0.249 (inactive); in test [2], 0.129. The z-score in test [3] is -0.114; in test [4], -1.7 (inactive).

`CSCC[C@@H]1NC(=O)CC=C[C@@H](C)COC(=O)[C@H](C)COC1=O`: the composite z-score in test [1] is 0.439 (inactive); in test [2], 0.8. Further, the z-score in test [3] is 0.461; in test [4], 0.0971 (inactive).

With `COC(=O)[C@@H]1CC[C@H](C)[C@@H](c2ccc(C)cc2)N1C(=O)c1ccc(C=NO[C@@H](C)c2cc(-c3c(C)cc(C)cc3C)no2)cc1`, the figures for the composite z-score in test [1] and in test [2] were -0.274 (inactive) and 0.511, respectively. In addition, the z-score in test [3] is -0.225; in test [4], 0.492 (inactive).

Turning to `CCOC(=O)NN=C1C[C@@H](O)[C@@H](O)[C@@H]2[C@@H]3C(=O)N(C[C@@H]4CCCO4)C(=O)[C@@H]3CC[C@H]12`, the figures for the composite z-score in test [1] and in test [2] were 0.0272 (inactive) and 0.0356, respectively. Also, the z-score was 0.379 in test [3] and 0.0129 (inactive) in test [4].

Regarding `CCN1C(=O)[C@H]2[C@H]3[C@H](O)[C@H](O)CC(=NOCC=C(C)CCC=C(C)C)[C@@H]3CC[C@H]2C1=O`, the composite z-score in test [1] was -0.544 (inactive); in test [2], 0.615. In addition, the z-score in test [3] was -0.298; in test [4], -3.73 (inactive).

`COCCNC(=O)OCC1CCCC2(CC(OC(=O)NCc3cccc4ccccc34)CC(CCC(=O)N[C@@H](C)C(=O)OC)O2)O1` (stereo partly specified): the composite z-score in test [1] is 0.505 (inactive); in test [2] it was 0.588. The z-score in test [3] is -1.85; in test [4], -3.88 (inactive).

Consider `CO[C@H]1C[C@@H]2C[C@H](O)CC(CC(=O)O[C@@H](C=CCC(C)C)C[C@@H]3CC[C@H](C)[C@@H](C1)O3)O2`, for which the results for the composite z-score in test [1] and in test [2] were -0.199 (inactive) and 0.142, respectively. Further, the values for the z-score in test [3] and in test [4] were -0.825 and -0.952 (inactive), respectively.

`C[C@H]1CC[C@@H](C(=O)O)N[C@@H]1c1cccc(N2CCCC2=O)c1`: the composite z-score was 0.641 (inactive) in test [1] and -0.397 in test [2]. For the same compound, the values for the z-score in test [3] and in test [4] were 0.752 and -0.0351 (inactive), respectively.

`COC(=O)[C@@H]1CC[C@H](C)[C@@H](c2ccc(Br)cc2)N1C[C@@H](O)CN=[N+]=[N-]`: the results for the composite z-score in test [1] and in test [2] were -0.193 (inactive) and -0.03, respectively. The z-score was -0.877 in test [3] and -3.81 (inactive) in test [4].

With `CON=C(C)CCN1CCc2nc(-c3ccccc3)c(-c3ccccc3)cc2C1`, the values for the composite z-score in test [1] and in test [2] were 0.257 (inactive) and 0.41, respectively. In addition, the z-score is -1.38 in test [3] and -2.53 (inactive) in test [4].

For the compound `CCOC(=O)[C@H](CC(C)C)NC(=O)CCC1CC(OC(=O)NCCc2ccc(F)cc2)CC2(CCCC(COC(=O)NCCCN3CCCC3=O)O2)O1` (stereo partly specified), the composite z-score in test [1] was 0.173 (inactive); in test [2] it was 0.74. The z-score is -1.82 in test [3] and -6.3 (inactive) in test [4].

Regarding `C[C@@H]1CC[C@H]2C(=O)OC(Cc3ccccc3)CN2[C@H]1c1ccc(Br)cc1` (stereo partly specified), the composite z-score in test [1] was -0.0207 (inactive); in test [2] it was 0.276. Further, the z-score was 0.695 in test [3] and -3.22 (inactive) in test [4].

As to `COc1cccc([C@H]2Oc3ccc(OC)cc3C(=NO[C@@H](C)c3cc(-c4c(C)cc(C)cc4C)no3)[C@@H]2O)c1`, the values for the composite z-score in test [1] and in test [2] were -0.294 (inactive) and 0.0817, respectively. Moreover, the figures for the z-score in test [3] and in test [4] were -0.24 and 0.621 (inactive), respectively.

As to `COc1ccc(OC[C@@H]2CC3[C@@H](c4ccc(Br)cc4)[C@H](C)CC[C@H]3C(=O)O2)cc1` (stereo partly specified), the results for the composite z-score in test [1] and in test [2] were -0.0755 (inactive) and 0.659, respectively. Further, the z-score in test [3] was 0.163; in test [4], 0.109 (inactive).

On to `CC(C)C(=O)N[C@H]1CCCN1C(=O)C=Cc1ccccc1`, for which the composite z-score in test [1] was 0.934 (inactive); in test [2] it was -0.168. Further, the results for the z-score in test [3] and in test [4] were -0.64 and -2.18 (inactive), respectively.

Turning to `CC(=O)OC[C@H]1O[C@H](CC=NO[C@@H](C)c2cc(-c3c(C)cc(C)cc3C)no2)C=C[C@@H]1OC(C)=O`, the composite z-score in test [1] was 0.205 (inactive); in test [2] it was -0.445. Also, the z-score in test [3] is -0.863; in test [4] it was -5.88 (inactive).

On to `CC(=O)OC[C@H]1O[C@@H](ON=C(C)CCN2CCCCc3nc(C)c(C)cc32)[C@H](OC(C)=O)[C@@H](OC(C)=O)[C@@H]1OC(C)=O`, for which the composite z-score in test [1] was -0.0733 (inactive); in test [2], 0.566. The z-score in test [3] is -0.98; in test [4] it was -3.93 (inactive).

On to `O=C1C[C@@H](O)[C@@H](O)[C@@H]2[C@@H]3C(=O)N(Cc4ccccc4)C(=O)[C@@H]3CC[C@H]12`, for which the composite z-score in test [1] is -0.317 (inactive); in test [2], 0.502. Also, the figures for the z-score in test [3] and in test [4] were -0.331 and -1.12 (inactive), respectively.

As for `COC(=O)[C@H](C)NC(=O)CCC1CC(OC(=O)NCc2ccc3c(c2)OCO3)CC2(CCCC(COC(=O)NCCc3ccc(Cl)cc3)O2)O1` (stereo partly specified), the values for the composite z-score in test [1] and in test [2] were 0.0239 (inactive) and 0.375, respectively. Further, the figures for the z-score in test [3] and in test [4] were -1.97 and -5.07 (inactive), respectively.

Consider `CCOC(=O)[C@H](Cc1ccccc1)NC(=O)CCC1CC(OC(=O)NCc2cccc3ccccc23)CC2(CCCC(COC(=O)NCc3ccc4c(c3)OCO4)O2)O1` (stereo partly specified), for which the composite z-score is -0.322 (inactive) in test [1] and 0.818 in test [2]. Besides, the values for the z-score in test [3] and in test [4] were 0.721 and -3.19 (inactive), respectively.

As to `C[C@@H]1C=CCC(=O)OC[C@H](C)C(=O)N[C@@H](Cc2ccccc2)C(=O)OC1`, the composite z-score in test [1] is -0.478 (inactive); in test [2] it was -0.0947. Further, the z-score is -1.55 in test [3] and 2.57 (inactive) in test [4].

Consider `CO[C@H]1COC(=O)[C@H](C)COC(=O)[C@H](C)NC(=O)CC=C[C@H]1C`, for which the composite z-score in test [1] is 0.126 (inactive); in test [2] it was 0.506. In addition, the results for the z-score in test [3] and in test [4] were 0.0087 and -0.299 (inactive), respectively.

In the case of `CC(CCN1CCCCc2nc(C)c(C)cc21)=NO[C@@H](C)c1cc(-c2c(C)cc(C)cc2C)no1`, the composite z-score in test [1] was 0.107 (inactive); in test [2], 0.0399. In addition, the results for the z-score in test [3] and in test [4] were -0.143 and -2.25 (inactive), respectively.

`CCOC(=O)CCN1C(=O)[C@H]2[C@H]3[C@H](O)[C@H](O)CC(=NNC(=O)OCc4ccc(OC)cc4)[C@H]3CC[C@H]2C1=O`: the composite z-score in test [1] is 0.353 (inactive); in test [2], 0.277. Also, the z-score in test [3] was 0.144; in test [4], -3.67 (inactive).

On to `C=CC[C@@H]1C=C[C@H](ON=CC[C@@H]2C=C[C@H](OC(C)=O)[C@@H](COC(C)=O)O2)[C@@H](CO)O1`, for which the composite z-score in test [1] was 0.571 (inactive); in test [2], 0.749. In addition, the z-score was 0.422 in test [3] and -0.273 (inactive) in test [4].

`O=C1C=C[C@@H](O)[C@@H]2[C@@H]3C(=O)N(Cc4ccccc4)C(=O)[C@@H]3CC[C@@H]12`: the composite z-score in test [1] was 0.771 (inactive); in test [2], -0.0049. Further, the z-score in test [3] is -0.0141; in test [4], 0.291 (inactive).

Regarding `COC(=O)[C@H](C)NC(=O)CCC1CC(OC(=O)NCCc2ccc(F)cc2)CC2(CCCC(COC(=O)NCCOc3ccccc3)O2)O1` (stereo partly specified), the composite z-score in test [1] is 2.99 (inactive); in test [2], 0.536. Besides, the z-score in test [3] is -1.84; in test [4], -1.1 (inactive).
